Compound activity as filed in PubChem BioAssay.
ELG1 genotoxic – genotoxicity induction in ELG1-luciferase HEK293T cells; HEK293T ELG1-luciferase reporter, luminescence, 16 h; Potency, µM (highest dose often 46 µM), inactives show at the highest dose activity change, positive = activation, actives largely listed as activators; hit rate 1.3% among 330,000; note: % of control where 0% means no effect; nearly all actives have a fitted effect of over 60% in size
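DMSO vehicle served as control against compound-treated ELG1-luciferase HEK293T cells; exposure lasted 16 hr at 37 °C and 5% CO2, followed by ONE-Glo luminescence detection after 30 min.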
SMN2 splice up – enhancers of SMN2 splice variant expression. HEK293 SMN2-luciferase splicing reporter, luminescence, 30-36 h. Potency, µM (highest dose often 46.1 µM), without a hit: top-dose activity change, positive = activation, usual class: activators. hit rate 2.8% among 210,000; note: % of control where 0% means no effect; nearly all actives have a fitted effect of over 55% in size
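HEK293 cells carry an SMN2 […]–luciferase reporter in which exon 7 inclusion puts luciferase in frame. Cells were plated 10-12 h before compound addition, then incubated 30-36 h at 37C. ONE-Glo luminescence was read; sodium butyrate at 4.5 mM final served as control.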
FLuc modulator – firefly luciferase modulation, counter-screen for miR-21 project. P08659. hit rate 6.9% among 360,000. purified FLuc, Km substrates, luminescence inhibition. AID 588342. Potency, µM (doses to about 57.5 µM), inactives show at the highest dose activity change, negative = inhibition, usual class: inhibitors;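 note: plate controls were vehicle for no effect and reference inhibitor for full effect; nearly all actives have a fitted effect of over 55% in size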
Target sequence (P08659 whole entry, looked up): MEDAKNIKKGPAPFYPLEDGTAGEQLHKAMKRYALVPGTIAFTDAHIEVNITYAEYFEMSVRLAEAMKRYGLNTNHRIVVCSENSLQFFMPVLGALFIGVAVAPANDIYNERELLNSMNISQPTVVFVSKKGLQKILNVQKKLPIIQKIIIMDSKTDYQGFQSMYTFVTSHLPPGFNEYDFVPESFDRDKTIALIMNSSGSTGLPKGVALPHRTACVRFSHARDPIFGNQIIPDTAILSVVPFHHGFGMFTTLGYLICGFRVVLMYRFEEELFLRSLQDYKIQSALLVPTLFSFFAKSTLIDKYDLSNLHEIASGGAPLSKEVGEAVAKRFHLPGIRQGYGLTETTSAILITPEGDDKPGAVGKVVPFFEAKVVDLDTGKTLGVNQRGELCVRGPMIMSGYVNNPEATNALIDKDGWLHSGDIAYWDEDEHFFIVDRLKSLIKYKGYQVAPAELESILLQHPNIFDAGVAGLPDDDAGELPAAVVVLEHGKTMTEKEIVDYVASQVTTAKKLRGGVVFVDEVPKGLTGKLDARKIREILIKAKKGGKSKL
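Purified P. pyralis luciferase, 10 nM final, with Km-level 10 uM D-luciferin and 10 uM ATP in 50 mM Tris acetate pH 7.5, 10 mM Mg acetate, 0.01% Tween-20, 0.05% BSA; 6-point qHTS titration about 60 µM downward; luminescence read.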
NPC1 prom act – activates the NPC1 promoter. Huh7 NPC1 promoter luciferase reporter, 24 h. hit rate 2.4% among 320,000. Potency, µM (series often up to 9.22 µM), without a hit: top-dose activation, usual class: activators. AID 485313; note: % of control where 0% means no effect; nearly all actives have a fitted effect of over 60% in size
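Stable NPC1-promoter luciferase Huh7 line; cpd (DMSO) 24 h, 37 °C, 5% CO2; Amplite luciferase reagent 10 min RT; luminescence readout. qHTS format.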
Rab9 promoter act – activates the Rab9 promoter; Huh7 Rab9 promoter-luciferase reporter, luminescence, 24 h; Potency, µM (highest dose often 9.22 µM), for inactives: top-dose activation, negative = inhibition, most hits filed as activators; hit rate 2.8% among 320,000; AID 485297; note: % of control where 0% means no effect; nearly all actives have a fitted effect of over 60% in size
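Stable Rab9-luc Huh7, 1500 cells/well, 2 h settle; cmpd in DMSO, 24 h, 37 °C/5% CO2; luciferase reagent 10 min RT; luminescence.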
* marks the source's active call; other numbers are inactive results; u = inconclusive; x = no result shown; ! = not active in a repeat. In the library only some 7.5% were active in any assay of this set; here they are far more common. Calls come from the whole dose curve; as a rule, active = well fitted curve in the direction sought with a large enough effect; inconclusive = small, poorly fitted or top-dose-only effect, or another doubt; inactive = no such curve, though single readings can be large; an effect the other way counts as inactive or inconclusive. Potency is the fitted concentration of half-maximal effect.

SMILES	ELG1 genotoxic	SMN2 splice up	FLuc modulator	NPC1 prom act	Rab9 promoter act
CSc1nc2ccc(NC(=O)CSc3nnc(N)s3)cc2s1	u	9%	21µM*	9%	15%
CN(CC(=O)Nc1ccccc1Br)C(=O)c1cc2c(s1)CCCCC2	u	x	11µM*	26%	29%
C=Cc1ccc(Cn2c(=O)n(-c3cccc(C)c3)c(=O)c3c2c2cc(C)ccc2n3C)cc1	x	x	-3%	x	x
COc1ccc(/C=C2\SC(=O)N(CCNC(=O)C3CC4C=CC3C4)C2=O)cc1 (centres undefined)	u	25µM*	6.7µM*	2.8µM*	0.71µM*
COc1ccc(-c2cn3cc(C)ccc3n2)cc1F	u	0.56µM*	0.24µM*	0.35µM*	0.35µM*
CCOc1ccc(OCc2ccc(C(=O)N3CCCC(C)C3)cc2)cc1 (centres undefined)	u	10µM*	13µM*	4µM*	2µM*
CCc1cc2cc(C(=O)Nc3ccccc3F)sc2s1	1.2µM*	u	0.76µM*	2.2µM*	1.8µM*
CCOc1ccc(OCCSc2nc(N)cc(=O)[nH]2)cc1	4%	x	u	13%	15%
CCCCNC(=O)CCC(=O)Nc1ccc2nc(N3CCCCC3)cc(C)c2c1	9%	7.1µM*	15µM*	u	u
CCC(CC)c1nnc(NC(=O)C23CC4CC(CC(NC(C)=O)(C4)C2)C3)s1	-5%	x	3%	-2%	3%
N#C/C(=C\c1ccco1)c1nc2ccccc2s1	7.3µM*	11µM*	1.7µM*	29%	u
CCOc1ccc2nc(NC(=S)NCc3ccccc3)sc2c1	14%	-8%	-13%	9%	12%
CCN1/C(=C/C=C/c2sc3ccccc3[n+]2CC)Sc2ccccc21	u	x	21µM*	-40%	-45%
O=c1c2ccccc2c(/C=N/c2n[nH]c(CCCO)n2)c(O)n1-c1ccccc1Cl	1%	5%	17µM*	-2%	-2%
COCC(C)NC(=O)c1cc(-c2cccc(OC)c2)on1 (centres undefined)	u	u	u	u	2.2µM*
O=C(CCc1ccccc1)Nc1ccc2ccccc2n1	u	13µM*	6.7µM*	3.2µM*	1.1µM*
O=C(Nc1ccccc1)c1ccc2c(c1)OCCO2	u	18µM*	4.3µM*	0.71µM*	1.6µM*
CCNC(=O)NC(=O)C(C)OC(=O)C1CCN(S(=O)(=O)c2ccccc2C(=O)OC)CC1 (centres undefined)	-1%	-3%	-3%	-1%	-1%
Cc1cccc(N2CCN(C(=O)Cn3nc(C)c4sc5ccccc5c4c3=O)CC2)c1C	x	x	3%	x	x
COc1ccc(-c2nc3ccccn3c2/N=C/c2ccc(OC)c(OC)c2)cc1O	8%	6%	13µM*	-5%	6%
CCC1CN(C(=O)N2CCC(C(=O)NCCc3ccccc3Cl)CC2)c2cc(C)ccc2O1 (centres undefined)	x	x	7%	x	x
COc1ccc(Cl)cc1NC(=O)c1ccc(CN2C(=O)CCn3nc(C)cc32)cc1	x	x	2%	x	x
COc1ccc(C(=O)Nn2c(SCC(=O)c3ccc(Cl)cc3)nc3ccccc3c2=O)cc1	u	-88%	4.8µM*	0.45µM*	0.5µM*
CCOc1ccc(N=Cc2ccc3ccccc3c2)cc1	0%	x	0.76µM*	12%	-2%
CCC(CO)Oc1cc(NC(=O)c2ccccc2[N+](=O)[O-])c2ncn(C(C)C)c2c1 (centres undefined)	2%	x	x	x	x
SMILES	ELG1 genotoxic	SMN2 splice up	FLuc modulator	NPC1 prom act	Rab9 promoter act
COC(=O)C1(C(=O)OC)C[C@@H]2CON=C2[C@H]1c1ccccc1	x	3%	x	x	x
CC(O)c1cccc(-c2ccc(CN3C[C@]4(CO)O[C@@H](CO)C[C@@H]4S3(=O)=O)cc2)c1 (some centres undefined)	2%	x	x	x	x
CC(=O)c1ccc(NC(=S)N2C(C)CCCC2C)cc1 (centres undefined)	6%	x	-1%	-4%	-4%
Cc1ccc(C(=O)Nc2nc(=O)n(C(=O)CC(C)C)s2)cc1	0%	9%	u	-1%	2%
COc1ccc(-c2csc(NC(=O)c3cccc(N4C(=O)CCC4=O)c3)n2)cc1OC	0%	x	15µM*	-2%	-5%
COc1ccc(Nc2ncccc2C(=O)O)cc1	15µM*	-7%	15µM*	u	u
Cc1cc(OCc2nc(-c3cccs3)no2)cc(C)c1Cl	9%	-6%	u	10%	7%
COC(=O)c1c(C)[nH]c(C(=O)/C=C/c2ccccc2)c1C	12µM*	2.2µM*	0.48µM*	2.2µM*	1.4µM*
N#C/C(=C(/O)CN1CCCC1)c1nc(-c2ccccc2)cs1	u	x	19µM*	4µM*	3.2µM*
c1ccc(SCCOCCn2cncn2)cc1	-6%	4%	16%	-4%	-3%
O=C(NC1CC1)C1=C[C@H](C2CCCCC2)C[C@H](OCCCCO)O1	7%	x	2%	-3%	1%
O=C(CNC(=O)c1sc2ccccc2c1Cl)OCc1ccccc1	4%	x	-15%	-3%	-2%
Cc1ccc(NN=C2c3ccccc3-c3ccccc32)cc1	u	27%	15µM*	u	u
Cc1ccccc1-c1nnn(CC(=O)N(C)CC(=O)Nc2ccccc2C(F)(F)F)n1	7%	x	1%	-5%	-2%
O=C(N/N=C/c1cccc(Oc2ccccc2)c1)c1ccccc1F	u	x	17µM*	-5%	21%
O=C(Oc1ccc(Cl)cc1)N1CCOCC1	-1%	x	-12%	-2%	9%
O=C(O)CCC(=O)NNC(=O)CCC(=O)Nc1ccccc1	-8%	10%	1%	3%	-2%
Cn1c(-c2ccc3c(c2)OCO3)cnc1NCc1ccccc1Cl	10%	u	12µM*	25%	u
CCOc1ccc(N(CC(=O)Nc2ccc(C)c(C)c2)S(C)(=O)=O)cc1	u	x	11µM*	2.8µM*	u
COc1ccc2c(=O)c(-c3ccccc3)coc2c1	1%	11µM*	3µM*	0.71µM*	0.79µM*
Cc1ccc(C)c(CSc2nc3c([nH]c4ccccc43)c(=O)n2C)c1	x	x	0%	x	x
CCOC(=O)c1c(N2C(=O)Nc3ccccc3N2O)n[nH]c1-c1cccc(Cl)c1	-5%	-19%	u	-8%	15%
O=C(NN=Cc1ccccc1Cl)c1ccc(-n2cnnn2)cc1	3%	x	x	x	x
N#Cc1ccsc1NC(=O)COC(=O)c1ccc2ccccc2c1	u	u	11µM*	u	0.45µM*
Cc1cccn2cc(-c3ccc(S(=O)(=O)N4CCCCC4)cc3)nc12	-4%	x	0%	0%	0%
SMILES	ELG1 genotoxic	SMN2 splice up	FLuc modulator	NPC1 prom act	Rab9 promoter act
Nc1nc2c(s1)COc1ccccc1-2	10%	x	u	13%	17%
COc1ccc(-c2nc3n(c2C)Cc2ccccc2-3)cc1	13µM*	x	2.4µM*	2.5µM*	u
CC(=O)CSc1nc(-c2ccccc2)c(-c2ccccc2)o1	-1%	x	3%	0%	-1%
CCC(C)NC(=O)c1cc(-c2ccc(OC)cc2)on1 (centres undefined)	u	10µM*	6µM*	2.8µM*	3.2µM*
Cn1cc(SCC(=O)Nc2ccc3c(c2)OCCO3)c2ccccc21	u	2%	17µM*	14%	11%
Nc1cc(C(=O)OCC(=O)NNC(=O)c2cccs2)ccc1Cl	-2%	x	1%	-3%	-6%
Cc1noc(NS(=O)(=O)c2ccc(NC(=O)c3ccc(N(C)C)cc3)cc2)c1C	5%	x	x	1%	22%
